Assay results published in PubChem BioAssay AID651965 (National Center for Advancing Translational Sciences (NCATS), 2013).
About 6,400 (1.9%) of roughly 340,000 compounds were called active. Inconclusive results (about 4%) are left out. Calls follow the shape of the dose curve; as a rule, active = well fitted falling curve with a large enough effect; inconclusive = small, poorly fitted or top-dose-only effect; inactive = no such curve, though single readings can be large or run the other way. The list comes from a sample in which actives are over-represented; it also holds similar structures and randomly drawn compounds.

target: ATP-dependent Clp protease proteolytic subunit (Bacillus subtilis (strain 168)) (UniProt P80244); assay: qHTS Assay for Activators of ClpP; also: the source files actives as falling curves though it sought activators and does not explain the sign; nearly all actives have a fitted effect of over 65% in size; settings: purified B. subtilis ClpP, FRET peptide cleavage, 20 min; series mostly up to 57.5 µM; activity change, negative = active: at the top concentration
Sequence (P80244 whole entry, looked up): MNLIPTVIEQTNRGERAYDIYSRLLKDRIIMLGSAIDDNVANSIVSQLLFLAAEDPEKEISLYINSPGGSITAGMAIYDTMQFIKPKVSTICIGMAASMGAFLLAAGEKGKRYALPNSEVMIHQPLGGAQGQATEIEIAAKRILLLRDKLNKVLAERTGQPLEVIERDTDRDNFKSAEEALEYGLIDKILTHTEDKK
Summary of the method: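 Purified B. subtilis ClpP, 10 microg/mL final in Tris/HCl pH8 with KCl, BSA, glycerol and Tween-20, cleaved an Abz/nitrotyrosine-quenched decapeptide. Fluorescence (ex 320, em 430) was read at 0 and 20 min at room temperature. Delta was normalized to 5.8 microM ADEP and DMSO/no-enzyme controls.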
Potency is read from the fitted curve at half-maximal effect.

Row | Structure (SMILES) | activity change, negative = active | Potency
1 | Cc1ccccc1S(=O)(=O)NC(=O)C1(C)CCN1C(=O)C1(c2ccccc2)CCCC1 (stereo not drawn) | -0.858% (inactive) | 
2 | O=C(NCCCc1ccccc1)c1ccc2c(c1)sc1nc(-c3ccc(F)cc3)cn12 | 4.44% (inactive) | 
3 | CN(C)CCNC(=O)c1ccc(-c2cn3c(-c4ccc(Oc5ccccc5)cc4)cnc3cn2)cc1 | 5.02% (inactive) | 
4 | O=C(CCC1N=C2c3ccccc3N=C(SCc3ccccc3F)N2C1=O)NCCc1ccccc1 (stereo not drawn) | 4.35% (inactive) | 
5 | Cc1ccc(-c2cnc(NC(=O)CCC(=O)N(C)Cc3ccccc3)n2C)cc1 | -6.71% (inactive) | 
6 | Cc1ccc(C=O)cc1Cl | 0.201% (inactive) | 
7 | NS(=O)(=O)c1ccc(CCNC(=O)c2ccc(Cl)c(S(=O)(=O)N3CCCCCC3)c2)cc1 | -3.6% (inactive) | 
8 | CC(CN1CCOCC1)OC(=O)c1ccc(C(C)(C)C)cc1 (stereo not drawn) | -2.55% (inactive) | 
9 | COc1ccc2c(CN3CCN(S(=O)(=O)c4cccs4)CC3)cc(=O)oc2c1 | -14.2% (inactive) | 
10 | Cc1ccc(OCC(=O)Nc2ccc(Cl)c(-c3nc4ccccc4[nH]3)c2)cc1C | 4.68% (inactive) | 
11 | OC(CBr)C[n+]1cccc2cc(Br)ccc21 (stereo not drawn) | -16.9% (inactive) | 
12 | COc1ccc(CC(N)c2csc(NC(=O)Cc3ccccc3)n2)cc1 (stereo not drawn) | -0.24% (inactive) | 
13 | CCOC(=O)C1=C(CCc2ccccc2)NC(=O)NC1c1ccc2ccccc2c1 (stereo not drawn) | 0.198% (inactive) | 
14 | CCCCn1c(N)c(N(CCC(C)C)C(=O)c2ccc([N+](=O)[O-])o2)c(=O)[nH]c1=O |  | 3.16 µM (active)
15 | Cc1ccc(O)c(/C=N/NC(=O)COc2ccc3c(C)cc(=O)oc3c2)c1 | 3.75% (inactive) | 
16 | CN1C(=O)c2ccc(NC(=O)C3CCCCC3)cc2C1=O |  | 31.6 µM (active)
17 | CCc1ccc(C2C(C(=O)Nc3ccccc3)=C(C)Nc3c(C(=O)Nc4ccc(C)cc4)cnn32)cc1 (stereo not drawn) |  | 31.6 µM (active)
18 | CCOC(=O)c1[nH]c2ccc(OC)cc2c1NC(=O)CCN1CCN(Cc2ccccc2)CC1 |  | 31.6 µM (active)
19 | CCN1CCN(c2ccc(/C=C/c3ccnc4ccccc34)cc2)CC1 | -1.67% (inactive) | 
20 | CCCCC[C@H](C)N1C[C@@H](COCc2ccccc2)Oc2cc(N3CCC[C@@H]3CO)ccc2S1(=O)=O | -18.2% (inactive) | 
21 | CCc1ccc(Oc2coc3cc(OC(=O)c4cc5ccccc5oc4=O)ccc3c2=O)cc1 | -6.78% (inactive) | 
22 | Cn1c(CNC(=O)C(C)(C)C)nc2ccccc21 | 0.269% (inactive) | 
23 | COC(=O)c1cc(OC)c(OC)cc1NC(=O)C1CCCO1 (stereo not drawn) |  | 20 µM (active)
24 | COC(=O)[C@]12CCCCC=C1N(Cc1ccc(Cl)cc1Cl)C(=O)[C@H](CC(=O)NCc1cccc3ccccc13)C2 | -14.3% (inactive) | 
25 | Cc1cc(=O)c2ccc(NC(=O)c3ccccc3)cc2[nH]1 | -3.5% (inactive) | 
26 | COc1ccccc1-c1cc(NC(C)=O)c2ncc(-c3ccc(F)cc3)n2c1 | 4.69% (inactive) | 
27 | O=C(c1cc(-c2ccco2)nc2ccccc12)N(Cc1nnc(-c2ccc(Cl)cc2)o1)C1CC1 |  | 28.2 µM (active)
28 | Cc1cc(NC(=O)CSc2nc3ccccc3n2CC(C)C)no1 | -2.44% (inactive) | 
